We go through 89 molecules from PubChem BioAssay AID1259318 (Sanford-Burnham Center for Chemical Genomics, 2017).

The structures appear in SMILES notation. About 3,000 (0.81%) of roughly 370,000 compounds were called active. Many of the other results were omitted from the sample, so actives are more common in it than they were. A number with no mark means an inactive call.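 How the source made its calls: active means activity above about 14% (limit read from the data; passing the limit was not always enough); inactive means the rest.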

In the test the target is Nuclear receptor subfamily 1 group D member 1 (Homo sapiens) (UniProt P20393). The experiment in a line: Rev-erbα–DNA interaction modulation – biochemical, FITC-DNA, fluorescence polarization, uHTS, primary screen (AID 1259318).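 Further: 0% = DMSO wells with 35 nM protein and 100% = DMSO wells with 750 nM protein.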 As to conditions: Rev-erbα–FITC-DNA binding, 90 min, at 10 µM, stronger effect = higher value. Background: In fluorescence polarisation assays a small probe gives low polarisation when free and higher when bound to something large.
Nuclear receptor subfamily 1 group D member 1 (Homo sapiens), sequence (P20393 whole entry, looked up): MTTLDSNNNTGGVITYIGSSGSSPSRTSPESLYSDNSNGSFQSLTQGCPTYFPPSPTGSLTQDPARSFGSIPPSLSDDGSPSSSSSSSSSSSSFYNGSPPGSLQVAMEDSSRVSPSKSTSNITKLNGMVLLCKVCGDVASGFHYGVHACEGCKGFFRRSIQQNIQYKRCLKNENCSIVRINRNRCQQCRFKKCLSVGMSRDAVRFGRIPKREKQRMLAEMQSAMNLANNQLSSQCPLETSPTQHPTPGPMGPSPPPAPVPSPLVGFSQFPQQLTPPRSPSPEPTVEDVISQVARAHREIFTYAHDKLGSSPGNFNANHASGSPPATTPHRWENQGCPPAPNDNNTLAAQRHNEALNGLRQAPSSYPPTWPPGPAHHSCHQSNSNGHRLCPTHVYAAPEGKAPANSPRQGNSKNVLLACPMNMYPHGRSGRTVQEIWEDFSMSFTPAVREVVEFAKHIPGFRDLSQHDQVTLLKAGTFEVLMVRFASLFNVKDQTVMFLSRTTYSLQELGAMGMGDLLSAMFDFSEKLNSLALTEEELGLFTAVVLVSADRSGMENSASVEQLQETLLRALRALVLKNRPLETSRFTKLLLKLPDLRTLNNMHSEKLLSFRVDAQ
As for `C/C(=N\NC(=O)c1cc2c(s1)CCC(C)C2)c1cccnc1` (centres undefined), the activity was -5.04%.
The result for `C=CCNC(=O)C12CC3CC(C1)CC(C(=O)NCC=C)(C3)C2` reads 1.74%; that for `COCCCNc1nc2ccccc2nc1NS(=O)(=O)c1ccc(F)cc1`, -2.18%; that for `Fc1c(F)c(C(F)(F)F)c(F)c(F)c1N1CCN(c2ccc3nnc(C(F)(F)F)n3n2)CC1`, 28.7% (active).
For the molecule `Cn1c(=O)c2c(-c3cccc(Br)c3)c(C#N)c(N)nc2n(C)c1=O`, the activity is -4.07%.
The result for `COc1ccccc1NC(=O)c1c(Br)cnn1C` reads 2.04%; that for `NCC[C@@H](O)C(=O)N[C@@H]1C[C@H](N)[C@@H](O[C@H]2O[C@H](CN)[C@@H](O)[C@H](O)[C@H]2O)[C@H](O)[C@H]1O[C@H]1O[C@H](CO)[C@@H](O)[C@H](N)[C@@H]1O`, -0.91%.
For the molecule `S=C1Nc2cc(Cl)ccc2Sc2ccccc21`, the activity was -3.11%.
In the case of `CCCC1CCC2(CCCN2CCOC(=O)NCc2ccccc2)CC1` (centres undefined) it was 4.94%; in that of `Cc1nn(CC#N)c(=O)n1N(C)c1ncc(C(F)(F)F)cc1Cl`, 7.64%.
In the case of `Cc1ccc(CNC(=O)CC(NC(=O)c2ccccc2)c2ccccc2)cc1` (centres undefined) it was -3.7%.
Regarding `O=C(CSc1nc2ncccc2[nH]1)Nc1ccc2c(c1)OCCO2`, the activity was -0.69%.
As to `Cc1cc(NC(=O)CSc2nc3cc(Cl)ccc3c(=O)n2Cc2ccco2)no1`, the activity was 20.1% (active).
In the case of `CCc1ccccc1NC(=O)c1cc(-c2ccc3c(c2)OCO3)on1` it was 21.2% (active); in that of `Cc1ccc(S(=O)(=O)N(Cc2cc3ccccc3[nH]c2=O)CC2CCCO2)cc1` (centres undefined), -1.97%; in that of `COc1ccc2sc(-c3ccccc3OC)c(-c3ccc(OCCN4CCCC4)cc3)c2c1`, 2.94%.
As for `Cc1nc2cc(NC(=O)CSc3nc4c(C)cccc4cc3C#N)ccc2s1`, the activity is 95.7% (active).
With `Cc1ccc(S(=O)(=O)NCC(=O)N2CCN(c3ccccn3)CC2)cc1`, the activity was -1.9%.
The result for `Cc1c[nH]c2cccc(-c3ccc(Cl)cc3)c12` reads 4.69%; that for `O=C(/C=C/c1ccc(Cl)cc1)Nc1ccc(Br)cn1`, -0.31%; that for `CCOC(=O)C1=C(c2ccccc2)O/C(=C(/C(=O)OC)C(F)(F)F)S1`, 23.2% (active).
With `CCCOc1ccc(Oc2c(Cl)cnn(Cc3cccc4ccccc34)c2=O)cc1`, the activity was -0.89%.
In the case of `Cc1cccc(NC(=O)CCn2c(=O)oc3ccccc32)c1` it was 4.67%; in that of `Cn1c(=NC(=O)c2ccc3c(c2)OCCO3)sc2cc(S(C)(=O)=O)ccc21`, 22.9% (active); in that of `Cc1ccn2c(=O)nc(SCC(=O)NCc3ccc4c(c3)OCO4)nc2c1`, -6.16%.
Take `CCOc1ccc2c(c1)cc(CN(C(=O)CC)C1CCCCC1)c1nnnn12`: the activity was -0.47%.
On to `CCc1c(C)nc2c(-c3ccccc3)c(C)nn2c1Nc1ccc(NC(C)=O)cc1`, for which the activity is -3.83%.
In the case of `CC(C)OCCCNC(=O)CN1C(=O)/C(=C/c2ccccc2F)Oc2ccccc21`, the activity was 25% (active).
The result for `CCOC(=O)CNC(=O)CSc1ccc2nnc(-c3cccnc3)n2n1` reads 3.05%; that for `COC(=O)C1=C(C)N(Cc2ccccc2C(F)(F)F)C(=NCc2ccc(OC)cc2)NC1c1cccc(C(F)(F)F)c1` (centres undefined), 3.37%; that for `Cc1cc(C)c(C(=O)CSc2nc(C)cc(=O)[nH]2)c(C)c1`, -1.57%.
In the case of `CCOC(=O)C1CCN(C(=O)C(C)(C)NC(=O)Nc2ccccc2Cl)CC1` it was -6.49%; in that of `COC(=O)c1ccccc1N=Nc1c(C)[nH][nH]c1=O`, 3.84%.
The result for `COc1ccc2c(c1)CCC/C2=N\OC(=O)c1ccccc1F` reads -4.23%; that for `COc1cc(OC)c(N2CC(C(=O)Nc3cc(Cl)ccc3N3CCOCC3)CC2=O)cc1Cl` (centres undefined), 15.7% (active); that for `Cc1nn(CCOc2ccc(Br)cc2)c(C)c1[N+](=O)[O-]`, 3.89%.
`COCCCNC(=O)CN1CCN(Cc2ccccc2Cl)C1=O`: the activity was -7.51%.
Regarding `CCOc1ccc(-n2c(SCC(=O)Nc3cc(C)c(NC(=O)c4ccccc4)cc3OC)nnc2-c2cccc(Cl)c2)cc1`, the activity is -3.54%.
As to `O=C(COC(=O)c1cccc(Cl)c1)NC1CCCCCCC1`, the activity is -7.98%.
With `COc1ccc(-c2nnc3ccc(SCc4ccccc4)nn23)cc1`, the activity is 25.6% (active).
For `COc1ccc(CNC(=O)C2CCN(C(=O)c3ccco3)CC2)cc1`, the activity was -1.19%.
Consider `Cc1ccc2c(C)c(C(=O)N3CCC(N4CCC(C(=O)NC5CC5)CC4)CC3)oc2c1`, for which the activity was 5.47%.
In the case of `C=CCN(Cc1ccc2c(c1)OCO2)C(C#CC1CC1)C(C)(C)C` (centres undefined) it was 0.61%; in that of `N#Cc1c(-c2ccc(F)cc2)cc(C2CC2)nc1SCC(=O)c1cccs1`, 174% (active).
As to `Cc1ccccc1NC(=O)C1CCN(c2ncccn2)CC1`, the activity was 4.79%.
The result for `CCC(C(=O)NC1CCCC1)N(C(=O)c1snc(C(N)=O)c1N)c1ccc2c(c1)OCCO2` (centres undefined) reads 34.2% (active); that for `Cc1ccc(S(=O)(=O)c2c[nH]c3ccc(C)cc3c2=O)cc1`, 4.77%.
As to `CC(=O)C1=C(C)N(Cc2ccccc2)C(=S)NC1c1cccc(Br)c1` (centres undefined), the activity was -3.28%.
The result for `Cc1ccc2c(C(=O)CN3CCCC3)c(C)[nH]c2c1` reads -0.66%; that for `COC(=O)c1cccc(Cn2ccc3ccc(-c4ccc5ccn(C(=O)C6CCCCC6)c5c4)cc32)c1`, 33.7% (active).
As for `Cc1cc2oc(=O)cc(-c3ccccc3)c2c(C)c1-c1ccc(OC(F)(F)F)cc1`, the activity was -5.77%.
In the case of `COc1ccc(C(=O)N2CCCN(C)CC2)c(OC)c1` it was 1.46%.
In the case of `CCOC(=O)C1CCN(C(=O)C(C)(C)NC(=O)Nc2ccc(F)c(F)c2)CC1` it was -2.08%; in that of `CSc1ncnc2c1ncn2CC(=O)C1CCC2C3CCC4=CC(=O)CCC4(C)C3CCC12C` (centres undefined), -3.58%; in that of `Cc1ccc(C(=O)Nc2nnc(-c3cccs3)s2)cc1C`, 22.5% (active).
In the case of `CN(C(=O)CSc1nnc(-c2n[nH]c3ccccc23)o1)c1ccccc1` it was -0.39%.
`COc1ccc(NC(=O)c2sc(=O)n(Cc3ccc(S(=O)(=O)N(C)C)cc3)c2C)cc1`: the activity was 4.54%.
The result for `Cc1ccc(-c2nc(CS(=O)CC(=O)N3CCN(c4ncccn4)CC3)c(C)o2)cc1` (centres undefined) reads 4.76%; that for `CC1(C)NC(=O)N(CC(=O)Nc2cc(C(F)(F)F)cc(C(F)(F)F)c2)C1=O`, 3.72%.
With `CCN(CC)C(=O)CS(=O)CC(=O)Nc1cc(OCCOC)c(Cl)cc1Cl` (centres undefined), the activity is -6.56%.
In the case of `Cc1sc2ncn(CC(=O)NCCCC(=O)N3CCN(c4ccccc4F)CC3)c(=O)c2c1C` it was -0.15%; in that of `COc1cccc(N2CCN(CC(=O)N(C)Cc3ccc(F)cc3)CC2)c1`, -5.17%; in that of `CCCCCC(=O)Nc1ccc(-c2cn3cccnc3n2)cc1`, -0.67%.
`CN(CC1CCCN(CCc2cccc(C(F)(F)F)c2)C1)C(=O)c1ccc2nc[nH]c2c1` (centres undefined): the activity was 4.2%.
The result for `NC(=O)c1ncn([C@@H]2O[C@H](C(=O)O)[C@@H](O)[C@H]2O)n1` reads -0.1%; that for `CCOC(=O)c1sc(=NC(=O)/C=C/c2cccs2)n(C)c1C`, -0.21%; that for `COC(=O)Nc1nc2ccc(C(=O)C3CC3)cc2[nH]1`, -10.6%.
Regarding `CCn1c(=O)cc(SCC(=O)NCCC2=CCCCC2)c2ccccc21`, the activity is -0.99%.
In the case of `Fc1ccc(CNc2nc3ccccc3n3nnnc23)cc1` it was 40.6% (active); in that of `CC(C)CC(=O)N1CCN(Cc2ccccc2Br)CC1`, 1.77%; in that of `Cc1nnc(OCC(=O)NCCC2=CCCCC2)c2ccccc12`, -2.75%.
The result for `COc1ccccc1N1CCN(CC(=O)Nc2ccnn2C2CCCC2)CC1` reads 15.8% (active); that for `C=C1C(C(C)C)N(C)C2=NC(c3ccccc3)CC(=O)N12` (centres undefined), 0.81%.
In the case of `CC(C)Cn1c(CN(Cc2ccccc2)Cc2ccccc2)nc2c1c(=O)n(C)c(=O)n2C` it was 42.6% (active); in that of `COCCn1c(=NC(=O)c2ccccc2[N+](=O)[O-])sc2cc(S(C)(=O)=O)ccc21`, 3.08%.
`COc1ccc(CCNC(=O)CSc2nc(-c3ccc(OC)c(OC)c3)ccc2C#N)cc1`: the activity is 56% (active).
Regarding `CCC1(C)CC(=O)NC1=O` (centres undefined), the activity was -6.13%.
In the case of `CCN(CC(=O)Nc1c(F)cccc1F)C(=O)C1CCC1` it was -2.66%; in that of `CCOC(=O)c1cc(-c2ccc(Cl)s2)nc2c1c(C)nn2C`, 11.4%; in that of `COc1ccc(N(CC(=O)NCc2ccc(F)cc2)C(=O)CCC(=O)Nc2nccs2)cc1`, -2.56%.
The result for `CCc1ccc2c(c1)cc(CN(C(=S)Nc1ccccc1Cl)C1CC1)c1nnnn12` reads 18.7% (active); that for `O=C(CSc1nc2ccccc2c(=O)n1CCCO)NC1CC1`, 4.03%.
Consider `S=c1nccc(-c2cc(Cl)sc2Cl)[nH]1`, for which the activity was 20.9% (active).
In the case of `CCOC(=O)NC(=O)CSc1nnc(SCCC(=O)O)s1`, the activity was 0.79%.
The result for `CCN(CC)c1ccc(/C=N/NC(=O)CNC(=O)c2cccs2)cc1` reads 0.7%; that for `C=CCn1c(=NC(=O)c2cccs2)sc2cc(NC(C)=O)ccc21`, 31.9% (active); that for `CCOC(=O)c1c(NC(C)=O)sc2c(O)c(Br)ccc12`, -1.09%.
Consider `O=C(COc1ccc2ccccc2c1)N1CCN(C(=O)c2cccs2)CC1`, for which the activity was 7.29%.
In the case of `Cc1ccc(NC(=O)Nc2cc(C)nn2-c2ccccc2)cc1`, the activity is -3.54%.
